Most compounds without a hit are left out; they make up all but 6.1% or so of the library.
RORgamma inh = inhibitors of mouse ROR gamma transcriptional activity. P51450. Drosophila S2 Gal4-RORgamma UAS-luciferase reporter, 20 h. Potency, µM (titrated, usually from 53.6 µM), for the others: at the top dose activity change, negative = inhibition, most hits filed as inhibitors. hit rate 5.4% among 310,000. AID 2551; note: % is set by controls: 0 for no effect and ±100 for the full control effect; nearly all actives have a fitted effect of over 60% in size
Target sequence (P51450 whole entry, looked up, the tested form may be a part): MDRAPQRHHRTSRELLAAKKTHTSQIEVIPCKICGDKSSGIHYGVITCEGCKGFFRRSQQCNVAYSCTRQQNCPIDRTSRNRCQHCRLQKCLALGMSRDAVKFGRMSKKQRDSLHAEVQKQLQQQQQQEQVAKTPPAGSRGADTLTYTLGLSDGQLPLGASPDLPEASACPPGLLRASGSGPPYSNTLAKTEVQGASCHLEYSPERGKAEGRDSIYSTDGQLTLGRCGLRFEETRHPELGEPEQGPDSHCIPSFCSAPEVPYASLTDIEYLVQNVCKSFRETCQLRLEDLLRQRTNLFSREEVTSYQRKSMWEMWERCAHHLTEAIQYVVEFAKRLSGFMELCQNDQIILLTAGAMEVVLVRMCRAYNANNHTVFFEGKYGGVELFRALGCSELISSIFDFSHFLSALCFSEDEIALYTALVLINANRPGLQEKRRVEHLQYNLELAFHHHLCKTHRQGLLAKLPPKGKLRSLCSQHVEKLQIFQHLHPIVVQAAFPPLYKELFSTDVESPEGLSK
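Stably transfected Drosophila Schneider cells are the test system, with ROR gamma fused to Gal4 and luciferase under UAS control; luminescence is read after 20 hr of 700 uM copper sulfate induction at ambient temperature.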
ATXN2 expr inh = ATXN2 expression inhibition. HEK-293 ATXN2-luciferase reporter, luminescence, 24 h. Potency, µM (highest dose often 57 µM), without a hit: at the highest dose activity change, negative = inhibition, hits mostly inhibitors. hit rate 0.72% among 360,000; note: % is set by controls: 0 for no effect and ±100 for the full control effect; nearly all actives have a fitted effect of over 55% in size
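qHTS (up to 57 uM final) was run with 24 h compound exposure of reporter cells at 37 °C. Each well was multiplexed: SteadyGlo luminescence measured ATXN2-luciferase expression after a fluorogenic Gly-Phe-AFC viability readout (25 uM final).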
VP16 counter = counter-screen for ROR gamma inhibitors: Gal4-VP16 reporter. hit rate 3.5% among 310,000. Potency, µM (top dose mostly 53.6 µM), for inactives: at the highest dose activity, negative = inhibition, actives largely listed as inhibitors. Drosophila S2 Gal4-VP16 UAS-luciferase, luminescence, 20 h;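 note: Gal4-VP16 expression switched on by copper sulfate through the metallothionein promoter; % is set by controls: 0 for no effect and ±100 for the full control effect; nearly all actives have a fitted effect of over 50% in size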
HepG2 tox = HepG2 cytotoxicity, counter-screen for TGF-b inhibitors; HepG2 CAGA-GFP viability, ATP luminescence, 18 h; Potency, µM (titrated, usually from 46.1 µM), inactives show at the highest dose activity change, negative = cytotoxicity, hits mostly cytotoxic; hit rate 0.76% among 410,000; AID 588856
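CellTiter-Glo luminescence gave cytotoxicity after 18 hours at 37 degrees C. The cells were HepG2 CAGA-GFP in 1% FBS DMEM, stimulated with 500 pg/mL TGF-beta after compound addition. %Activity was normalised to no-cell wells (complete cell-killing) and DMSO (no toxicity), and curves were fitted and classified.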
ATXN viability = viability counter-screen for ATXN expression inhibitors | S2 cells (HEK-293 line with an ATXN2-luciferase reporter) viability, CellTiter-Fluor protease fluorescence, 24 h | Potency, µM (series often up to 56.7 µM), most hits filed as cytotoxic | hit rate 0.49% among 400,000 | AID 651635; note: nearly all actives have a fitted effect of over 40% in size
TGFb inhibitor = TGF-b pathway inhibition | hit rate 1.2% among 410,000 | AID 588855 | Potency, µM (titrated, usually from 46.1 µM), without a hit: at the highest dose activity, negative = inhibition, usual class: inhibitors | HepG2 CAGA-GFP TGF-b/SMAD3 reporter, GFP fluorescence, 18 h; TGF-beta stimulated, 500 pg/mL final; note: % is set by controls: 0 for no effect and ±100 for the full control effect; nearly all actives have a fitted effect of over 65% in size
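Per well, imaged GFP fluorescence of HEPG2 CAGA-GFP cells gives the signal; cells get compound, then TGF-beta (500 pg/mL final), 18 h at 37 degrees C; %Activity versus -TGF-beta and +DMSO controls.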
* hit, by the source's call; i = inactive; u = inconclusive; x = no result given; ! = repeats disagree; [ ] = dose if it differs, or a comment. Calls come from the whole dose curve; as a rule, active = well fitted curve in the direction sought with a large enough effect; inconclusive = small, poorly fitted or top-dose-only effect, or another doubt; inactive = no such curve, though single readings can be large; an effect the other way counts as inactive or inconclusive. Potency is the fitted concentration of half-maximal effect.

SMILES	RORgamma inh	ATXN2 expr inh	VP16 counter	HepG2 tox	ATXN viability	TGFb inhibitor
S=c1[nH]cnc2sc(Nc3ccccc3)nc12	1µM*	x	2.51µM*	10.7%	11.2µM*	0.8%
Cc1cc(Nc2ccc3ccccc3c2)n2ncnc2n1	6.31µM*	52.6%	u	-8.1%	i	u
N#CC(C#N)=C1C=CC=CN1/C(=C\c1ccco1)C(=O)c1ccccc1	5.01µM*	u	1.78µM*	3.98µM*	u	2.24µM*
O=c1c(-c2ccc(F)cc2)nc2cnc(N3CCOCC3)nc2n1CCc1ccccc1	-12.5%	x	1.0%	x	x	x
CCN(CC)c1nc(-c2ccccn2)nc(-c2ccccc2)c1C#N	1µM*	4.47µM*	5.01µM*	-36.4%	u	u
O=C(CN(C(=O)CCC(=O)Nc1nccs1)c1ccc(F)cc1)NCc1ccccc1	-1.2%	-8.3%	5.0%	2.1%	i	-4.0%
O=C(Nc1nc2cc3c(cc2s1)OCO3)c1ccco1	u	u	u	-38.7%	i	-18.2%
COc1cc(CNn2cn[nH]c2=S)cc(Br)c1OCc1ccccc1F	3.16µM*	-6.9%	-28.3%	-23.6%	i	-17.1%
CCc1n[nH]c(=S)n1/N=C/c1ccc(N(CC)CC)cc1	2.82µM*	-2.5%	6.31µM*	6.6%	i	-11.8%
COC(=O)N1C(=O)[C@@](c2ccccc2)(C2CCCCC2)N1C(=O)OC	7.94µM*	u	-8.1%	-28.6%	20µM*	u
O=C(CSc1n[nH]c(-c2cccs2)n1)N1CCCC1	x	1.3%	x	-23.8%	i	4.4%
CCC(C)n1c(=S)[nH]c2c(sc3ccc([N+](=O)[O-])cc32)c1=O (stereo not given)	0.631µM*	u	1.26µM*	-27.4%	i	6.9%
O=C(Nc1ccc2c(c1)N(C1CCCC1)C(=O)c1ccccc1S2)c1ccccc1	x	21.4%	x	-9.8%	u	4.2%
COc1ccccc1CNC(=O)Cn1ncn2c(cc3sccc32)c1=O	x	x	x	-3.5%	x	-17.6%
CCOC(=O)COc1ccc(-c2nnc(-c3ccccc3)o2)cc1	-43.2%	-14.5%	u	-29.0%	i	17.7%
COc1cccc(/C=N/NC(=O)CNC(=O)C(c2ccccc2)c2ccccc2)c1O	1.78µM*	u	u	-14.9%	i	1.4%
Cc1c(Cl)cccc1NC(=S)NCCC(c1ccccc1)c1ccccc1	0.631µM*	-0.5%	1.26µM*	-32.0%	i	u
C=CCn1c(-c2cccc(OCC)c2)n[nH]c1=S	5.01µM*	1.4%	17.8µM*	-8.3%	i	-1.6%
Cc1ccc(Cl)cc1N1CCN(C(=O)c2cc(S(=O)(=O)N3CCCC3)c[nH]2)CC1	x	x	x	-32.9%	x	u
Cc1[nH]nc(C(=O)NN=Cc2ccccc2Cl)c1N=NN(C)C	x	0.2%	x	20µM*	u	10µM*
COc1ccc(CN2CCOc3ccc(C(O)c4cccnc4)cc3C2)c(OC)c1OC (stereo not given)	x	x	x	x	i	x
Cc1ccccc1C(=O)NC(=S)Nc1ccccc1N1CCCC1	7.08µM*	5.1%	-25.9%[10 µM]	-20.6%	i	u
C[C@@H]1CCCCCCCCC(=O)OCCN[C@H](C)CCCCCCCCC(=O)OCCN[C@H](C)CCCCCCCCC(=O)OCCN1	x	u	x	-63.8%	20µM*	15.8µM*
Cc1ccc(OCC(=O)Oc2c(C)cccc2C)cc1	-7.2%	-23.4%	3.3%	0.2%	i	3.2%
COc1ccc(NC(=S)NNC(=O)C2CC2c2ccc(C)cc2)cc1 (stereo not given)	-21.3%	6.3%	-16.9%	3.6%	i	u
SMILES	RORgamma inh	ATXN2 expr inh	VP16 counter	HepG2 tox	ATXN viability	TGFb inhibitor
COc1ccc(C2=C(C)C(N3CCC(C(=O)Nc4ccccc4F)CC3)=NS2(=O)=O)cc1	x	-12.3%	x	-5.0%	i	-1.9%
S=C(NCCNC(=S)Nc1ccccc1)Nc1ccccc1	-37.4%[1.91 µM]	x	-0.2%	3.5%	i	1.1%
CCOc1ccc(-c2cc(NC(=O)Nc3ccc(Cl)cc3)c(C(=O)OC)s2)cc1	x	x	x	-0.5%	x	-4.8%
COc1ccc(OC)c(NC(=O)c2ccc3c(=O)n(CCc4ccccc4)c(=S)[nH]c3c2)c1	0.794µM*	-17.8%	0.891µM*	-22.9%	u	-5.6%
CCOC(=O)C1CCN(c2ncnc3c2cnn3-c2ccc(Cl)cc2)CC1	1.41µM*	u	u	-3.7%	i	-2.0%
CCCCCCCc1cc2c(cn1)C(=O)C(C)(OC(C)=O)C(O)=C2Cl (stereo not given)	18.8%	x	1.4%	x	x	x
CCc1nn2c(=O)cc(COC(=O)c3ccccc3)nc2s1	x	25.0%	x	2.4%	i	-13.6%
O=C(Nc1ccc(Cl)cc1)Nc1ccccc1Sc1ncc([N+](=O)[O-])s1	11.2µM*	u	u	-58.2%	u	u
C/C(CC(=O)Nc1ccc(Cl)cc1C(F)(F)F)=N\NC(N)=S	12.6µM*	-9.6%	u	-7.7%	i	u
COc1ccccc1-c1cc(NC(=O)COc2ccccc2Cl)n(-c2ccccc2)n1	x	7.7%	x	0.6%	i	u
Cc1ccc(NS(=O)(=O)c2ccc3c(c2)CC(C)N3C(=O)C2CCC2)cc1Cl (stereo not given)	x	u	x	-18.3%	i	u
O=C(COc1ccccc1Cl)Nc1cc(-c2ccccc2F)nn1-c1ccccc1	x	6.2%	x	-5.1%	i	-11.0%
COc1ccc(C2CC3(CC(C)(C)NC(=O)N3)Oc3cc(O)ccc32)cc1 (stereo not given)	u	x	21.2%	1.3%	x	-18.6%
Cc1cc(S(=O)(=O)NCCc2csc(-c3cccc(F)c3)n2)ccc1F	x	u	x	12.6µM*	u	u
COc1cc(C(=O)NC(=S)Nc2ccc(N3CCCC3)cc2)cc(OC)c1OC	7.94µM*	-7.8%	4.47µM*	14.6%	i	-0.4%
CCN(CC)c1ccc(/C=N/NC(=O)CCC(=O)NCc2ccccc2)c(O)c1	3.16µM*	3.55µM*	u	-8.5%	i	-34.2%
NC(=S)N/N=C/c1ccc(-c2cc(Cl)ccc2Cl)o1	1.26µM*	5.8%	2.82µM*	-39.8%	i	10µM*
CCN(CC)C(=S)NC(=O)c1ccc(OC)c(Br)c1	0.355µM*	-14.4%	0.501µM*	14.3%	i	21.5%
Nc1ccccc1C=C1Cc2ccccc2C1=O	x	100.4%	x	-36.0%	i	60.2%

Screens deposited in PubChem by National Center for Advancing Translational Sciences (NCATS).
